According to PubChem BioAssay:
Activity calls are given as the source filed them.

How the values were obtained:
[1] = small molecules captured by biotinylated probe aFSTL3 – biochemical, small-molecule microarray, fluorescence 635/667, stem cell growth factor project, primary screen (AID 1064); details: higher = more signal;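 note: measures binding of the biotinylated anti-FSTL3 antibody to printed compounds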
[2] = binders from COS7 lysate, DM2A8 probe, primary screen, torsin A project, cell lysate, small-molecule microarray, fluorescence 635/667 (AID 1065); details: higher = more signal, COS7 lysate expressing mutant human TOR1A
[3] = small molecules captured by biotinylated probe aFGF2 – biochemical, small-molecule microarray, fluorescence 635/667, stem cell growth factor project, primary screen (AID 1067); details: higher = more signal;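 note: measures binding of biotinylated aFGF2 protein to printed compounds on slides; z-score merges feature fluorescence and signal-to-noise across triplicate slides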
[4] = small molecules captured by biotinylated probe aFGF10 – biochemical, small-molecule microarray, fluorescence 635/667, stem cell growth factor project, primary screen (AID 1071); details: higher = more signal;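 note: score merges 667 nm spot intensity and signal to noise from triplicate slides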
[5] = target: Neurogenic locus notch homolog protein 2 (Homo sapiens) (UniProt Q04721); test: small molecules binding Notch2 protein – biochemical, small-molecule microarray, 635 nm fluorescence, stem cell growth factors, primary screen (AID 1073); details: higher = more signal
[6] = target: Pro-neuregulin-1, membrane-bound isoform (Homo sapiens) (UniProt Q02297); test: small molecules binding neuregulin-1 protein – biochemical, small-molecule microarray, fluorescence 635/667, psychiatric disease protein project, primary screen (AID 1075); details: NRG1 binding, 635 nm fluorescence, higher = more signal;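 note: score combines 667 nm spot fluorescence with signal to noise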
[7] = system: Neuregulin-1 EGF-like domain; test: small molecules binding NRG1 EGF domain – biochemical, small-molecule microarray, 635 nm fluorescence, primary screen (AID 1081); details: higher = more signal;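 note: binding of the protein to compounds printed on small-molecule microarray slides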
[8] = FRG1 expression reporter modulators in myotubes – cell-based, C2C12 myotubes, firefly/Renilla luciferase, luminescence, FRG1 inhibition for FSHD, primary screen (AID 1084); details: FRG1 promoter luciferase, higher = more signal, called active from +8 up or from −8 down
[9] = small molecules captured by biotinylated probe aFST – biochemical, small-molecule microarray, fluorescence 635/667, stem cell growth factor project, primary screen (AID 1086); details: higher = more signal;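 note: score merges 667 nm fluorescence with signal-to-noise of each printed compound spot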
[10] = binders of probe aHhip on microarray, primary screen, stem cell growth factor project, biochemical, small-molecule microarray, fluorescence 635/667 (AID 1087); details: higher = more signal;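 note: score merges spot fluorescence at 667nm with spot signal to noise ratio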

Chain of Neurogenic locus notch homolog protein 2 (Homo sapiens) (Q04721 whole entry, looked up, canonical isoform): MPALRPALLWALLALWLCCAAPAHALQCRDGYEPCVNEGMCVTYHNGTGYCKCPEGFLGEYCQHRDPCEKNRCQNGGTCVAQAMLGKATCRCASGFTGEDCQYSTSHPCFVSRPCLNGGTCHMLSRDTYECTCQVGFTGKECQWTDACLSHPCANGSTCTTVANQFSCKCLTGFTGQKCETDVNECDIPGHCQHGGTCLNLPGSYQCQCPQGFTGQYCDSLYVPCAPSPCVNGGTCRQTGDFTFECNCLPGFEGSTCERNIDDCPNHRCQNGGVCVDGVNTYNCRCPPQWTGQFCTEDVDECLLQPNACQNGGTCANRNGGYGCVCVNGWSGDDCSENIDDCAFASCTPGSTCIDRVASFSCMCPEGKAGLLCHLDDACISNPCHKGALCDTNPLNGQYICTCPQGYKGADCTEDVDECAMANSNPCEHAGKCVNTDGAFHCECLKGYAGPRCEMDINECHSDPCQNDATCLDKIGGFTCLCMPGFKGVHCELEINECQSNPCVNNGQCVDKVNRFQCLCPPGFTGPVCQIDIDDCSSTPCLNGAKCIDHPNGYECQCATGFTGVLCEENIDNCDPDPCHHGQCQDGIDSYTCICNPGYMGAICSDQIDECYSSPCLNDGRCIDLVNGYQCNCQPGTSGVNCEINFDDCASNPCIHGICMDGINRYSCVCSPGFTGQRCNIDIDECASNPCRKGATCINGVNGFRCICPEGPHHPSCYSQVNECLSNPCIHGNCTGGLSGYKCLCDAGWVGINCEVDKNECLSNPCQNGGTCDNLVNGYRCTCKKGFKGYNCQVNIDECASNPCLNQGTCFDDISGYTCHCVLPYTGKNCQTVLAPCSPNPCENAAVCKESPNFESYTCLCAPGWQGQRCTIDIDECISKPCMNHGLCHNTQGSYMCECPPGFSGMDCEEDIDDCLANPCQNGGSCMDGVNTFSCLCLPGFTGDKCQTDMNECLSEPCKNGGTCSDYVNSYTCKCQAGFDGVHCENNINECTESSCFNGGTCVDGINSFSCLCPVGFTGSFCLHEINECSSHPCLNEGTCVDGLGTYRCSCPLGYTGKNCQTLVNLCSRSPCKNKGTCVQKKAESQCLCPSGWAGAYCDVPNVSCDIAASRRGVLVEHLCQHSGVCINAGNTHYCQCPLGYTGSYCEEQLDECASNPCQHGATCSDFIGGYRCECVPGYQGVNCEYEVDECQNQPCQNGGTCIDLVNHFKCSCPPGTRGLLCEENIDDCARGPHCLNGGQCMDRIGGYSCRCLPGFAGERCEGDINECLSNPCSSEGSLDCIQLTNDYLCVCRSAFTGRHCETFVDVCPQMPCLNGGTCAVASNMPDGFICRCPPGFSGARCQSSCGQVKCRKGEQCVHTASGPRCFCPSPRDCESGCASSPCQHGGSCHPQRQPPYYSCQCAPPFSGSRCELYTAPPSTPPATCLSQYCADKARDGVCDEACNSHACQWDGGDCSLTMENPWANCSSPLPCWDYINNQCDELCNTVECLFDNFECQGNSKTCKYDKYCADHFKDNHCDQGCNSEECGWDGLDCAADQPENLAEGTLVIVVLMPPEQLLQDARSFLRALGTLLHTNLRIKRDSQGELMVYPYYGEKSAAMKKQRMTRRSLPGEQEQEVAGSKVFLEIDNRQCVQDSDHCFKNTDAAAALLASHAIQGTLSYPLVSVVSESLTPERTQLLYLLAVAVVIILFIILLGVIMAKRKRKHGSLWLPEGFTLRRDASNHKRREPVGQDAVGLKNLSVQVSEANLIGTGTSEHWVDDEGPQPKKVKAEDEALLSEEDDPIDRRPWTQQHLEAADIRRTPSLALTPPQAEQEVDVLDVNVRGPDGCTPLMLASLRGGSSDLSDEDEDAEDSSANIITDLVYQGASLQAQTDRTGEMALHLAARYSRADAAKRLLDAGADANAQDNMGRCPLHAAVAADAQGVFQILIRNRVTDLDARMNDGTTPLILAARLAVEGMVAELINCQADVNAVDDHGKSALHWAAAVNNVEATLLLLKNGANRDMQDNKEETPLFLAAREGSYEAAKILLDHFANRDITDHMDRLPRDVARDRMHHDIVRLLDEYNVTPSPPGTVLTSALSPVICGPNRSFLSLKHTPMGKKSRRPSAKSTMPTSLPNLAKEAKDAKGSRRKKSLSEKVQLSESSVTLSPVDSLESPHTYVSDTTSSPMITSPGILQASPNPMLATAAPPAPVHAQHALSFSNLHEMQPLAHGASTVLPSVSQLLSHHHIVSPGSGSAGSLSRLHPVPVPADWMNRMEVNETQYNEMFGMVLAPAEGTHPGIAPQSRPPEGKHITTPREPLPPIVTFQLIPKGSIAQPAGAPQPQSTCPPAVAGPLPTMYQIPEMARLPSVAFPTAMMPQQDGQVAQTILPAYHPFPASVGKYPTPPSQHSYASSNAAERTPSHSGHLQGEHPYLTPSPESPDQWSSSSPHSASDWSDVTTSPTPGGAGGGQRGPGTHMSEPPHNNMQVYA
Chain of Pro-neuregulin-1, membrane-bound isoform (Homo sapiens) (Q02297 whole entry, looked up, the tested form may be a part, canonical isoform): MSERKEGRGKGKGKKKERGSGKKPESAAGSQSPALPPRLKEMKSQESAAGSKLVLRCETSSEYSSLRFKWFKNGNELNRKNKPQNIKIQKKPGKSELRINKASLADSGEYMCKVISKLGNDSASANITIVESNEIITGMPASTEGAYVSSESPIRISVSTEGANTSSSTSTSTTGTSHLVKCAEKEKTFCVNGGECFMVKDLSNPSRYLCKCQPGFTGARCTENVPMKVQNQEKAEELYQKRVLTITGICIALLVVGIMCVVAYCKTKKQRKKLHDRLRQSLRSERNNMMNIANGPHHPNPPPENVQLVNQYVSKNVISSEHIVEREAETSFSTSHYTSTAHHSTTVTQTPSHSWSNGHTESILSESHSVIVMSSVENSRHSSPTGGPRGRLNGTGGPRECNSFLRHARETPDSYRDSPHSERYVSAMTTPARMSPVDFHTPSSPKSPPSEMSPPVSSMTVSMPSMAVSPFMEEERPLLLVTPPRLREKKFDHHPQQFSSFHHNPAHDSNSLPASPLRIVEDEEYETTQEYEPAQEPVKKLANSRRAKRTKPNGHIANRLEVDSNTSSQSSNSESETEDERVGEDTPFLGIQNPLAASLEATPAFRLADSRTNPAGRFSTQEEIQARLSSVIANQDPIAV

Row | SMILES | composite z-score [1] | composite z-score [2] | composite z-score [3] | composite z-score [4] | composite z-score [5] | composite z-score [6] | composite z-score [7] | z-score [8] | composite z-score [9] | composite z-score [10]
1 | CO[C@H]1COC(=O)[C@@H]2CCCN2C(=O)CC=C[C@@H](C)[C@H](OC)COC(=O)[C@@H](OCc2ccccc2)C=C[C@@H]1C | -0.466 | 1.29 | -0.175 | -0.477 | -0.624 | -0.233 | 0.269 | -0.0576 (inactive) | 0.317 | 0.176
2 | CCC(=O)[C@@]1(O)C(=O)N2C(=C3C(=O)OCC[C@@H]31)N(Cc1ccccc1)C(C)=C(C(=O)OC)[C@H]2c1ccccc1 | -0.268 | 0.364 | -0.167 | 0.342 | 0.355 | -0.13 | 0.0811 | 0.105 (inactive) | 0.179 | 0.176
3 | COC(=O)[C@H](C)NC(=O)CCC1CC(OC(=O)NCc2ccc3c(c2)OCO3)CC2(CCCC(COC(=O)NCC(c3ccccc3)c3ccccc3)O2)O1 (stereo not given in full) | -0.686 | 0.7 | -0.0541 | 1.17 | 0.994 | 0.682 | 1.28 | 2.96 (inactive) | 0.132 | 0.0201
4 | COC(=O)CC=C[C@@H](C)[C@@H](C=NOC(C)CN1CCCc2nc(C)c(C)cc21)OC (stereo not given in full) | -0.111 | 0.382 | -0.121 | 0.354 | 0.401 | -0.171 | 0.375 | 0.422 (inactive) | 0.0017 | -0.0237
5 | CCOC(=O)[C@H](Cc1ccccc1)NC(=O)CCC1CC(OC(=O)NCc2cccc3ccccc23)CC2(CCCC(COC(=O)NCc3ccccc3)O2)O1 (stereo not given in full) | -0.356 | 0.0841 | -0.21 | 0.159 | 0.118 | 0.477 | 0.686 | 0.573 (inactive) | 0.0918 | -0.303
6 | CCOC(=O)NN=C1C[C@@H](O)[C@@H](O)[C@@H]2[C@@H]3C(=O)N(c4cccc(Oc5ccccc5)c4)C(=O)[C@@H]3CC[C@H]12 | -0.441 | 0.192 | -0.187 | 0.221 | 0.615 | 0.855 | 0.234 | -0.0124 (inactive) | 0.0755 | -0.0645
7 | COC(=O)CC=C[C@@H](C)[C@@H]1C=C[C@H](O)[C@@H](CO)O1 | -0.202 | 0.124 | -0.106 | 0.376 | 0.432 | -0.196 | -0.0778 | -0.163 (inactive) | 0.225 | -0.176
8 | O=C1[C@H]2[C@H]3[C@H](O)[C@H](O)CC(=NOCc4ccccc4)[C@H]3CC[C@H]2C(=O)N1Cc1ccc2c(c1)OCO2 | -0.537 | 0.239 | -0.172 | 0.315 | 0.306 | 0.273 | 0.278 | 0.0017 (inactive) | 0.0418 | -0.0003
9 | CCN1C(=O)[C@@H]2[C@H]3C(=CC[C@@H]2C1=O)C1(OCCCO1)[C@H]1O[C@H]1[C@H]3O | -0.418 | 0.771 | -0.076 | 1.04 | 1.17 | 0.692 | 1.19 | 7.42 (inactive) | 0.404 | -0.236
